# Assay outcomes deposited in PubChem BioAssay by National Center for Advancing Translational Sciences (NCATS).
# This is a sample that favours compounds with a hit; in the whole collection about 1% have one here.
# TCR act: Activators of T cell receptors: qHTS campaign | primary human leukocytes, anti-CD3, IL-2 HTRF, 48 h | Potency, µM (doses to about 9.22 µM), most hits filed as activators | 330,000 tested, under 10 active
#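 Activity was scored as IL-2 release from primary human leukocytes given only a TCR signal (a-CD3 beads) plus compound for 48 hr. Detection used a two-antibody HTRF format read at 665nm.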
# TexasRed fluor: Total Fluorescence Counterscreen for Inhibitors of the Interaction of Thyroid Hormone Receptor and Steroid Receptor Coregulator 2 | Potency, µM (series often up to 106 µM) | TRb/SRC2 Texas Red total fluorescence interference | 280,000 tested, 0.29% active; active means well fitted curve in either direction with a large enough effect; inconclusive means small, poorly fitted or top-dose-only effect
#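 Flags fluorescent or light-absorbing compounds by total fluorescence, S + 2P, at 555 nm excitation and 632 nm emission. Mixture: 20 nM Texas Red SRC2 peptide, 0.6 uM human TRb LBD, 1 uM T3, 5% DMSO; compound exposure 5 h at ambient temperature.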
# TRb-SRC2 inh: qHTS for Inhibitors of the Interaction of Thyroid Hormone Receptor and Steroid Receptor Coregulator 2. Thyroid hormone receptor beta (Homo sapiens), P10828. TRbeta-SRC2 peptide binding, fluorescence polarization; receptor liganded with 1 µM T3. Potency, µM (titrated, usually from 106 µM), usual class: inhibitors. 280,000 tested, 0.065% active. AID 1469, 2008; further: nearly all actives have a fitted effect of over 50% in size
#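 Human TRb LBD (0.6 uM) plus Texas Red-labeled SRC2 peptide (20 nM), 1uM T3, 5% DMSO, 5 hr at ambient temperature. Decreased polarization (555/632 nm) flags inhibition; data normalized to free and bound peptide controls.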
# NPSR antagonist: qHTS Assay for Antagonists of the Neuropeptide S Receptor: cAMP Signal Transduction. Q6W5P4. CHO-NPSR cells, cAMP TR-FRET, antagonist mode. Potency, µM (doses to about 38.3 µM), hits mostly inhibitors. 220,000 tested, 1% active; further: nearly all actives have a fitted effect of over 50% in size
# Target sequence (Q6W5P4 whole entry, looked up): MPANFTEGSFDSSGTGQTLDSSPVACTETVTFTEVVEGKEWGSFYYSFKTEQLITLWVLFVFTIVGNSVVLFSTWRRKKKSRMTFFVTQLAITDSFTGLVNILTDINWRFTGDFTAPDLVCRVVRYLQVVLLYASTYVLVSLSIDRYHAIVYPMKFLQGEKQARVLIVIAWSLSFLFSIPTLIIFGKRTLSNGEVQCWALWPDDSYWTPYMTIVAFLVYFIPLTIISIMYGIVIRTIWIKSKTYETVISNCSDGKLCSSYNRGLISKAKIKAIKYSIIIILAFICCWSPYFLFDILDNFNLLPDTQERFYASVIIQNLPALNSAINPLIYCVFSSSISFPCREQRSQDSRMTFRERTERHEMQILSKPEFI
# FBPA coupling cs: qHTS Assay for Inhibitors of Fructose-1,6-bisphosphate Aldolase from Giardia Lamblia: Coupling assay counterscreen; coupling enzyme system counterscreen, AmpLite Red fluorescence; activity change, negative = inhibition, % at 58.2 µM, hits read low; 290,000 tested, 0.67% active; AID 2472, 2010; in the data active means activity change below about -30%
#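 Activity here indicates interference with the coupling reaction, not aldolase inhibition. Compounds at 57.5 uM final met coupling enzymes for 10 min at RT; substrate and AmpLite Red detection followed, with a 525/598 nm fluorescence read after 20 min.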
# TSHR antagonist: Antagonists of the Thyroid Stimulating Hormone Receptor: HTS campaign. TSHR-expressing cells, TSH-stimulated cAMP HTRF, 2 h; active compounds read low. 330,000 tested, 0.2% active. activity change, negative = inhibition, % at 11.5 µM. AID 504810, 2011. Thyrotropin receptor (Homo sapiens), P16473;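 active means activity change below a set negative limit, meaning inhibition stronger than a set level, cut at about -70% in these data; inconclusive means activity change between two set negative limits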
#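 TSHR-expressing cells, 200/well, pre-treated with compound, then stimulated with EC80 TSH (4nM final) for 2 hours at 37 deg C. cAMP measured by competitive HTRF: anti-cAMP cryptate antibody in lysis buffer plus cAMP-d2, read after 30 minutes at room temperature.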
# A number is an active result; - = inactive; ? = inconclusive; . = no result shown; ! = a repeat was not active; [ ] = dose if it differs, or a comment. Unless noted, the call rests on the fitted dose curve; in most records, active means well fitted curve in the direction sought with a large enough effect; inconclusive means small, poorly fitted or top-dose-only effect, or another doubt; inactive means no such curve, though single readings can be large; an effect the other way counts as inactive or inconclusive.
SMILES,TCR act,TexasRed fluor,TRb-SRC2 inh,NPSR antagonist,FBPA coupling cs,TSHR antagonist
COc1cccc(Nc2c(Nc3cccc(OC)c3)c(=O)c2=O)c1,-,.,.,.,-,-
C=CS(=O)(=O)c1ccc(Oc2ccc(S(=O)(=O)C=C)cc2)cc1,-,-,-,-,-,-89
COC(=O)/C(=C\c1cc(OC)c(OC)c(OC)c1)c1nc2ccccc2[nH]1,-,-,-,-,-,-
COCC(C)NC(=O)CCS(=O)(=O)c1nc(-c2ccc(OC)cc2)cc(C(F)(F)F)n1 (configuration not stated),-,-,-,-,-,-
Cc1ccc(NC(=O)CN2C(=O)C3(SCC(=O)N3c3ccc(F)c(F)c3)c3ccccc32)c(C)c1 (configuration not stated),.,-,-,.,.,.
C=CCNC(=S)NCc1ccccc1,-,-,-,-,-,-
Cc1ccccc1N=Nc1ccc(O)c2ncccc12,-,-,-,-,-,-
Cc1ccc(S(=O)(=O)N2[C@@H](c3ccccc3F)C(C(=O)O)=CC[C@H]2c2ccc(Cl)c(Cl)c2)cc1,-,.,.,.,.,-92
Cc1nc2nncn2c(NCc2ccc(Cl)cc2)c1C,.,-,-,.,.,.
Oc1c(Br)cc(Br)cc1CNc1cnc2ccccc2c1,-,.,.,.,-,-
CCOc1ccc(NC(=O)N2CCN(c3nnc(C)c4c(C)n(-c5ccccc5)nc34)CC2)cc1,.,0.0005µM[quencher],-,.,.,.
CCN(CC)S(=O)(=O)c1cccc(NC(=O)Nc2cccc(C(F)(F)F)c2)c1,-,-,-,10µM,-,-74
N#CC1=C(N)SC(N)=C(C#N)C1c1ccoc1,.,-,-,-,-39,-
Cc1oc2ccc(O)c(CN3CCCC3)c2c1C(=O)Nc1cccc(Cl)c1C,.,-,-,.,.,.
CN(C)c1ccc(NC(=O)CSC2=Nc3ccccc3C3=NC(CCC(=O)NCc4cccs4)C(=O)N23)cc1 (configuration not stated),.,-,-,.,.,.
CC(Sc1ccc(Cl)cc1)C(=O)Nc1ccccc1-c1ccccc1 (configuration not stated),-,25.1µM[quencher],-,?,-,-
CCN1CCN(C(c2ccc(C(F)(F)F)cc2)c2ccc3cccnc3c2O)CC1 (configuration not stated),-,.,.,.,-,-
Cn1c(=O)c2c(SCc3c(F)cccc3Cl)nc(CC(C)(C)C)nc2n(C)c1=O,-,-,-,10µM,-,-
Oc1c(Br)cc(Br)cc1CNc1ccc(F)cc1,-,-,-,-,-33.1,-
COc1ccc(/C=C/C(=O)c2ccc(Cl)s2)cc1O,-,-,-,?,-,-
CN1CCN(c2ccc(NC(=O)c3ccc([N+](=O)[O-])o3)cc2Cl)CC1,-,.,.,.,-,-
Cc1nc2ccccc2c(=O)n1/N=C/c1ccc(O)c(O)c1O,-,.,.,.,-44.7,-
COc1ccc2nc3c(c([Si](C)(C)C(C)(C)C)c2c1)Cn1c-3cccc1=O,.,-,-,.,-,.
Cc1ccccc1NC(=O)c1ccc(F)c(S(=O)(=O)N(C)Cc2ccccc2)c1,.,-,-,.,.,.
COC(=O)c1scc(S(=O)(=O)C(C)C)c1N/N=C(\C#N)C(=O)c1ccc(Cl)cc1,-,-,-,-[7.67 µM],-,-
SMILES,TCR act,TexasRed fluor,TRb-SRC2 inh,NPSR antagonist,FBPA coupling cs,TSHR antagonist
CS(=O)(=O)c1nc(-c2cccs2)cc(C(F)(F)F)n1,.,-,-,3.16µM,-,-
Cc1ccccc1-c1cc2c(nn1)-c1ccccc1C2=O,-,-,-,-,-39,-
COc1cc(O)c2c(=O)c(O)c(-c3ccc(O)c(O)c3)oc2c1,.,50.1µM[quencher],-,.,-,.
COC(=O)c1c(-c2cccs2)csc1NC(=O)COc1ccc(C(C)C)cc1,.,-,-,.,.,.
CC(C)N(C(=O)Nc1ccc2nsnc2c1)C(C)C,-,-,-,-,-37,-
Cc1c(C(=O)N/N=C/c2ccc(-c3ccccc3[N+](=O)[O-])o2)sc(N)c1C#N,-,-,-,-,-33,-
CCN(C(=O)CN1CCCCCC1)c1c(N)n(Cc2ccccc2)c(=O)[nH]c1=O,-,.,.,.,.,-
O=C(COc1ccc(F)cc1)N(c1ccccn1)C1CCCCC1,-,-,-,-,-,-
Cc1cccc(-c2nc(CCNC(=O)c3ccccc3Br)cs2)c1,.,-,-,.,.,.
Oc1cccc(/C=N/N2CCCCC2)c1O,-,.,.,.,-,-
CC1CCN(C(=O)c2ccc3c(c2NCCO)C(=O)c2ccccc2C3=O)CC1,-,-,-,-,-,-
Cn1cnnc1SCC(=O)Nc1sc2c(c1C#N)CCCCC2,-,-,-,-,-42,-
CC(=O)c1ccc(NS(=O)(=O)c2ccc3[nH]c(=O)[nH]c3c2)cc1,.,-,-,.,.,.
CCNC1=C(Cl)C(=O)c2ccccc2C1=O,-,-,-,-,-33.0,-
Cn1c(=O)n(C)c2cc(CNCc3ccc(C(=O)O)cc3)ccc21,.,-,-,.,.,.
Nc1cc([N+](=O)[O-])ccc1O,-,0.11µM![quencher],-,-,-,-
Cc1ccc(C)c2[nH]c(=O)c(CCNS(=O)(=O)c3ccccc3)cc12,-,-,-,-,-,-
CCCC(=O)C1=C(O)C(C(=O)OC)C(C)(C)CC1=Nc1ccc(N)cc1 (configuration not stated),-,-,-,-,-,-
CC(C)(C)C(=O)NC(=S)NNC(=O)c1ccc(-c2ccccc2)cc1,-,-,-,-,-,-81
CCc1ccc2nc(N3C(=O)C(O)=C(C(=O)c4ccco4)C3c3cccs3)sc2c1 (configuration not stated),-,-,-,10µM,-,-
CC1CCC(C(C)C)C(OC(=O)C2=C3c4ccccc4S(=O)(=O)N3CC2)C1 (configuration not stated),-,-,-,10µM,-,-
Cc1ccc(NS(=O)(=O)c2ccc(Br)s2)nc1,-,-,-,-,-37,-
Cn1c(NNC(=O)c2ccc(C(C)(C)C)cc2)cc(=O)n(C)c1=O,-,-,-,-,-34.0,-
NC1=NC[C@H](CC2CCCCC2)N1CCc1cc(C(F)(F)F)cc(C(F)(F)F)c1,-,-,-,10µM,-,-
O=C(C1CCN(S(=O)(=O)Cc2ccccc2)CC1)N1CCN(c2ccccc2)CC1,.,-,-,.,.,.
COc1ccccc1NC(=O)C1=C(C)NC(=O)NC1c1ccccc1[N+](=O)[O-] (configuration not stated),-,-,-,-,-41,-
